Calls of active or inactive are those of the source. Unless noted, the rule behind the calls is not given here.
Columns and labels:
[1] = tested on: Wnt5a (protein binding on small-molecule microarray); assay: Wnt5a binders on small-molecule microarray, primary screen, biophysical, 635/667 nm fluorescence (AID 1142); details: 635 nm fluorescence, higher = more signal;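 note: fluorescence read at 667 nm with signal to noise per printed feature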
[2] = cell viability in Huh7 cells, primary screen, cytotoxicity control for HCV replication inhibitor project, CellTiter-Glo luminescence, basal, 48 h (AID 1143); details: Huh7 HCV replicon, higher = more signal, called active from +8 up or from −8 down;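 note: Huh7 hepatoma cells carrying a hepatitis C replication reporter with no stimulus; test concentration not given here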
[3] = P. aeruginosa biofilm formation inhibitors, primary screen, PAO1 strain, BacTiter-Glo luminescence, LB-PBS (AID 1144); details: 12 h, higher = more signal
[4] = CREB reporter modulators without forskolin, primary screen, cell-based, PC12, CRE-LacZ reporter, unstimulated (AID 1145); details: no forskolin, luminescence, 4.5 h, higher = more signal, called active from +8 up or from −8 down
[5] = CREB reporter modulators under forskolin, primary screen, cell-based, PC12, CRE-LacZ reporter, forskolin-stimulated (AID 1146); details: luminescence, 4.5 h, higher = more signal, called active from +8 up or from −8 down;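 note: PC12 cells with 6xCRE LacZ reporter stimulated by forskolin 10 µM; beta-galactosidase reporter signal reflecting CREB driven transcription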
[6] = target: Streptavidin (Streptomyces avidinii) (UniProt P22629); assay: streptavidin binders on small-molecule microarray, primary screen, artefact control for SMM compound annotation, biophysical, 635/667 nm fluorescence (AID 1147); details: streptavidin binding, higher = more signal;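 note: signal reflects streptavidin binding to arrayed compounds as a control protein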
[7] = small-molecule binders of probe aInhba, primary screen, biochemical, small-molecule microarray, 635/667 nm fluorescence (AID 1148); details: higher = more signal;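 note: score merges 667nm spot fluorescence with signal-to-noise for antibody binding to printed compounds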
[8] = target: Torsin-1A (Homo sapiens) (UniProt O14656); assay: torsin A binders from cell lysate, primary screen, small-molecule microarray, wild-type, 635/667 nm (AID 1149); details: COS7 hTOR1A-WT lysate, 635 nm fluorescence, higher = more signal
[9] = target: Torsin-1A (Homo sapiens) (UniProt O14656); assay: small-molecule binders of mutant TOR1A in lysate, primary screen, cell lysate, small-molecule microarray, COS7 lysate, 635/667 nm fluorescence (AID 1150); details: COS7 hTOR1A mutant lysate, 635 nm fluorescence, higher = more signal;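 note: score pools 667 nm emission and signal to noise measuring lysate protein binding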
[10] = tested on: Sonic hedgehog protein (Shh); assay: small-molecule binders of Shh protein, primary screen, biochemical, small-molecule microarray, 635/667 nm fluorescence (AID 1151); details: small-molecule microarray binding, 635 nm fluorescence; higher = more signal;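 note: Shh protein binding to compounds spotted on small-molecule microarray slides; score combines spot fluorescence intensity with signal-to-noise across triplicate slides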
[11] = E. coli DRC41 culture turbidity changes, primary screen, E. coli filamentation inducer project, strain DRC41, OD650, 48 h (AID 1152);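 note: E. coli MC1000 strain DRC41 lacking acrAB efflux pump and sulA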; details: E. coli DRC41 (acrAB sulA), higher = more signal, called active from +8 up or from −8 down
[12] = small-molecule binders of probe aLefty1, primary screen, biochemical, small-molecule microarray, 635/667 nm fluorescence (AID 1153); details: higher = more signal;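 note: score merges spot fluorescence with signal-to-noise ratio from the scanned slide images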
[13] = PSAC antagonists in infected red cells, primary screen, cell-based, P. falciparum Indochina, OD700, 1 h (AID 1154); details: P. falciparum Indochina infected RBC osmotic lysis, higher = more signal, called active from +8 up or from −8 down
[14] = PSAC antagonists in infected red cells, primary screen, cell-based, P. falciparum Indochina, OD700, 2 h (AID 1155);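 note: lysis reports solute entry through the parasite surface anion channel PSAC; channel blockers reduce lysis of infected cells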; details: P. falciparum Indochina infected erythrocytes, osmotic lysis OD700; higher = more signal, called active from +8 up or from −8 down
[15] = osmotic lysis modulators in infected erythrocytes, primary screen, PSAC antagonist project, cell-based, P. falciparum Indochina, OD700, 3 h (AID 1156); details: higher = more signal, called active from +8 up or from −8 down
[16] = PSAC antagonists in infected red cells, primary screen, cell-based, P. falciparum Indochina, OD700, 18 h (AID 1157); details: P. falciparum Indochina infected erythrocytes, osmotic lysis OD700, 18 h; higher = more signal, called active from +8 up or from −8 down
[17] = modulators of S6 phosphorylation in cells, primary screen, cell-based, A549, cytoblot, luminescence, serum-stimulated (AID 1158); details: A549 phospho-S6 cytoblot, 5 h, higher = more signal;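 note: serum-stimulated A549 lung adenocarcinoma cells; signal is phosphorylated S6 detected by cytoblot immunostaining with HRP secondary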
[18] = target: NADPH oxidase 2 (Homo sapiens) (UniProt P04839); assay: NOX2-dependent H2O2 signal modulators, primary screen, NOX inhibitor project, cell-based, HEK293-NOX2, PMA-stimulated, Amplex Red fluorescence (AID 1159); details: 45 min, higher = more signal, called active from +8 up or from −8 down; note: test concentration not given here
[19] = target: NADPH oxidase 4 (Homo sapiens) (UniProt Q9NPH5); assay: NOX4-dependent H2O2 signal modulators, primary screen, NOX inhibitor project, cell-based, HEK293-NOX4, tetracycline-induced, Amplex Red fluorescence (AID 1160); details: 45 min, higher = more signal, called active from +8 up or from −8 down
[20] = target: NADPH oxidase 5 (Homo sapiens) (UniProt Q96PH1); assay: NOX5-dependent H2O2 signal modulators, primary screen, NOX inhibitor project, cell-based, HEK293-NOX5, Amplex Red fluorescence (AID 1161); details: HEK293-NOX5, ionomycin, 45 min, higher = more signal
Chain of NADPH oxidase 5 (Homo sapiens) (Q96PH1 whole entry, looked up): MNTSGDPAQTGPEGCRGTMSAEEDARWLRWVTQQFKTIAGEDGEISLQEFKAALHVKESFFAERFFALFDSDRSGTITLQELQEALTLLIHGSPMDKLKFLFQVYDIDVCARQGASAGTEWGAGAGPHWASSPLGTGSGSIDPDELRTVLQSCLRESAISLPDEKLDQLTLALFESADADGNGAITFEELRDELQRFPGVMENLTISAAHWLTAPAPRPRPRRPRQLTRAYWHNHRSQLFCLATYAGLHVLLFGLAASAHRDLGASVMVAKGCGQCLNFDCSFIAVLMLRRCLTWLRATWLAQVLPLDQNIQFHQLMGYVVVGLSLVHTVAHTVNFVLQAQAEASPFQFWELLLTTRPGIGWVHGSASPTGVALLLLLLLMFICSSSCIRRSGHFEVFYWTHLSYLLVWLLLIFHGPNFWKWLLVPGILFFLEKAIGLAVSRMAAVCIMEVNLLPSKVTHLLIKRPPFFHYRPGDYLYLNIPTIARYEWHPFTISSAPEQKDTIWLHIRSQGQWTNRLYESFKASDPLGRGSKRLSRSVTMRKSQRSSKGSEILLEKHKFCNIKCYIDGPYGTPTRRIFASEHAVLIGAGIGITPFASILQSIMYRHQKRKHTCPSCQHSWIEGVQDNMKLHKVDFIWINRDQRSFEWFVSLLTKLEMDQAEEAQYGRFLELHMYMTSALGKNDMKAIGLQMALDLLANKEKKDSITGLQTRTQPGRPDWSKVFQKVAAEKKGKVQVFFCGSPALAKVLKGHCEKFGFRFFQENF

Chain of NADPH oxidase 2 (Homo sapiens) (P04839 whole entry, looked up): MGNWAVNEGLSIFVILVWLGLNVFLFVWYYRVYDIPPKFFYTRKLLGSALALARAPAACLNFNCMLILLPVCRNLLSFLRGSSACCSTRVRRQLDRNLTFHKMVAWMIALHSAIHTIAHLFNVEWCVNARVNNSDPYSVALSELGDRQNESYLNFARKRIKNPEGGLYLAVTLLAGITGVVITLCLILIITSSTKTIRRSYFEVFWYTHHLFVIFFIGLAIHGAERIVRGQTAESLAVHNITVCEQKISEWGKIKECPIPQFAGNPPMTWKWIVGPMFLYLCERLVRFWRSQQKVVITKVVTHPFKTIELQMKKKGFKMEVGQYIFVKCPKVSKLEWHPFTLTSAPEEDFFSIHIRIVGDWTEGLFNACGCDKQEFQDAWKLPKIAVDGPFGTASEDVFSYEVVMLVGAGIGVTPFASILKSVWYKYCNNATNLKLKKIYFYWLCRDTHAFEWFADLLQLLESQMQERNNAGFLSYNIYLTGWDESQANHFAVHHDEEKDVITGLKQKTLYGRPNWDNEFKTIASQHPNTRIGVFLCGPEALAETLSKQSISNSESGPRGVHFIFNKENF
Chain of Torsin-1A (Homo sapiens) (O14656 whole entry, looked up): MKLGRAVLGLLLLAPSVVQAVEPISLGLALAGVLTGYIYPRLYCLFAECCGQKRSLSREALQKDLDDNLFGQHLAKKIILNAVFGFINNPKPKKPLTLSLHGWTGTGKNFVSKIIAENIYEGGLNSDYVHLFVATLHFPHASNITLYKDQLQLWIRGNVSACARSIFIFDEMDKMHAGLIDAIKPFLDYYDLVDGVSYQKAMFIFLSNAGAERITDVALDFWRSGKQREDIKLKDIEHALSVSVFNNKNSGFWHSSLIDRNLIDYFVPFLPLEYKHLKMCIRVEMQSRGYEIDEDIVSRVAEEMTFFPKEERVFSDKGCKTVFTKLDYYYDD
Chain of Streptavidin (Streptomyces avidinii) (P22629 whole entry, looked up): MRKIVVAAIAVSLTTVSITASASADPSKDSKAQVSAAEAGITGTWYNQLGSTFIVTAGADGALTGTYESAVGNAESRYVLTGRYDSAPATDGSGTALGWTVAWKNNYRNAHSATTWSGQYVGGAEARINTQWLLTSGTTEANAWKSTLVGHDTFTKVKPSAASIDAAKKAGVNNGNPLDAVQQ
Chain of NADPH oxidase 4 (Homo sapiens) (Q9NPH5 whole entry, looked up): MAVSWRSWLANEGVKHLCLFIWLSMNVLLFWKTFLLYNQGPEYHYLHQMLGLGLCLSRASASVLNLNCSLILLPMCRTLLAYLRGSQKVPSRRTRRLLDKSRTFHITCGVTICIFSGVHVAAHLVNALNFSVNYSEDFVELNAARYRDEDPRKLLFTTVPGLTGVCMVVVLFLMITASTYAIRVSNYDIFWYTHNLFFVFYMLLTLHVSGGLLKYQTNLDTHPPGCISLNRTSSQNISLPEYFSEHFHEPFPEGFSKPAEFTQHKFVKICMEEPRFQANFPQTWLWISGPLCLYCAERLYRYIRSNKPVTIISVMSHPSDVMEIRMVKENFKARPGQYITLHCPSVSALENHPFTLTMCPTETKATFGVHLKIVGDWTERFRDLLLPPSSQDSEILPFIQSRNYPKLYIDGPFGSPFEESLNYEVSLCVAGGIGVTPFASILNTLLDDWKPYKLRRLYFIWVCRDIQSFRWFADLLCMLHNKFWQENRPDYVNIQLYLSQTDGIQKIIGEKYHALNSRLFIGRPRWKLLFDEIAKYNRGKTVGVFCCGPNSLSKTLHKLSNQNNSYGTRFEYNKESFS

SMILES	composite z-score [1]	z-score [2]	z-score [3]	z-score [4]	z-score [5]	composite z-score [6]	composite z-score [7]	composite z-score [8]	composite z-score [9]	composite z-score [10]	z-score [11]	composite z-score [12]	z-score [13]	z-score [14]	z-score [15]	z-score [16]	z-score [17]	z-score [18]	z-score [19]	z-score [20]
COC(=O)C(CC#Cc1ccc2c(c1)[C@]1(C(=O)N2)[C@H](C(=O)N2CCc3cc(OC)c(OC)cc3C2)[C@H]2C(=O)O[C@H](c3ccccc3)[C@H](c3ccccc3)N2[C@@H]1c1ccc(OCCO)cc1)C(=O)OC	0.5	-0.201 (inactive)	-0.895 (inactive)	0.865 (inactive)	-0.474 (inactive)	1.28	0.246	1.28	0.251	1.64	0.408 (inactive)	0.546	6.17 (inactive)	2.37 (inactive)	1.15 (inactive)	1.28 (inactive)	0.237	1.26 (inactive)	0.487 (inactive)	1.32
COc1ccc(C(=O)Nc2ccc(CN3C(=O)[C@@]4(O[C@@H](CC(=O)N5Cc6ccccc6C[C@H]5CO)[C@H]([Si](C)(C)c5ccc(OC)cc5)[C@H]4C)c4ccccc43)cc2)cc1	0.206	-3.32 (inactive)	0.127 (inactive)	0.381 (inactive)	0.281 (inactive)	-0.145	-0.154	1.31	0.002	1.62	0.0225 (inactive)	0.176	4.72 (inactive)	1.4 (inactive)	0.655 (inactive)	0.868 (inactive)	0.0933	0.105 (inactive)	0.417 (inactive)	-0.886
CC(C)(C)OC(=O)CC[C@@]1(C(=O)N2CCCCC2)N=C(c2ccc(OCCCO)cc2)O[C@@H]1c1ccccc1CN=[N+]=[N-]	0.34	-1.95 (inactive)	0.37 (inactive)	0.414 (inactive)	-0.284 (inactive)	1.07	0.248	1.1	1.22	-0.226	0.502 (inactive)	0.549	29.6 (active)	25 (active)	1.03 (inactive)	4.6 (inactive)	-0.243	-0.601 (inactive)	1.13 (inactive)	1.22
Cc1ccc(C(C)CC(O)C2C=CC3C(=O)N(Cc4ccccc4)C(=O)C3N2n2cnnc2)o1 (stereo not given)	1.36	-0.167 (inactive)	0.928 (inactive)	0.323 (inactive)	1.14 (inactive)	0.352	1.36	0.173	0.663	-0.265	-1.44 (inactive)	1.21	2.31 (inactive)	0.793 (inactive)	0.809 (inactive)	0.709 (inactive)	-0.63	-0.168 (inactive)	-1.78 (inactive)	-2.17
OCCCC1=CC(c2cccs2)N(Cc2cccc(OC(F)(F)F)c2)CC1 (stereo not given)	-0.335	-1.06 (inactive)	0.839 (inactive)	0.593 (inactive)	-0.368 (inactive)	-0.889	-0.179	0.331	-0.632	0.243	-1.07 (inactive)	-0.0109	7.72 (inactive)	1.33 (inactive)	-0.499 (inactive)	1.07 (inactive)	-0.105	-0.257 (inactive)	-1.27 (inactive)	-1.11
COc1ccc([Si](C)(C)[C@@H]2[C@@H](CC(=O)N3Cc4ccccc4C[C@H]3CO)O[C@]3(C(=O)N(Cc4cccc(N5CCCCC5=O)c4)c4ccccc43)[C@H]2C)cc1	0.41	-3.71 (inactive)	0.723 (inactive)	1.88 (inactive)	-0.136 (inactive)	0.287	0.17	0.652	0.101	1.76	-0.261 (inactive)	-0.147	4.07 (inactive)	1.27 (inactive)	1.64 (inactive)	0.867 (inactive)	0.297	-1.63 (inactive)	0.265 (inactive)	0.805
CC(C)C[C@@H]1NC(=O)[C@@]23C(=O)N[C@@H](Cc4ccccc4)C2[C@H](C)[C@@]2(C)O[C@H]2C3/C=C/C/C=C\CNC(=O)[C@@H]2CCCN2C1=O (stereo not given in full)	-0.0917	-0.577 (inactive)	0.595 (inactive)	1.12 (inactive)	-0.2 (inactive)	-0.767	0.0051	0.249	0.0725	0.468	-0.797 (inactive)	-0.234	0.918 (inactive)	0.182 (inactive)	-0.551 (inactive)	0.01 (inactive)	0.226	0.593 (inactive)	1.14 (inactive)	0.579
CC(C)(C)OC(=O)CC[C@]1(C(=O)O)COC(c2ccc(OCCCO)cc2)=N1	-0.0943	0.61 (inactive)	0.178 (inactive)	0.694 (inactive)	0.506 (inactive)	0.142	-0.0589	0.676	1.08	-2.07	-0.283 (inactive)	0.126	2.54 (inactive)	-0.0827 (inactive)	0.091 (inactive)	0.0515 (inactive)	-0.426	0.0212 (inactive)	0.624 (inactive)	0.487
CN(C)CCCN1C(=O)[C@@]2(Cc3ccccc31)c1ccccc1C(=O)N(Cc1ccccc1)[C@H]2c1ccc(CO)cc1	-0.173	-5.06 (inactive)	-1.74 (inactive)	-0.491 (inactive)	-0.665 (inactive)	-0.394	-0.128	-0.158	-0.105	0.463	0.0234 (inactive)	-0.193	-0.0561 (inactive)	-0.952 (inactive)	0.182 (inactive)	-1.33 (inactive)	2.05	-2.34 (inactive)	-2.82 (inactive)	-2.96

Source: PubChem BioAssay
